# Measurements reported in PubChem BioAssay (Tox21).
# Results filed as inconclusive are left out. Where a call stands in place of a potency, no number is given. Unmarked numbers belong to inactive results. Active and inactive are the calls of the source. The call rests on the fitted dose curve; in most records, active means well fitted cell-killing curve with a large enough effect in the repeat runs; inconclusive means weak or mixed curves, or effect the other way; inactive means flat fitted curve, though single readings scatter.
# Assay: cAMP Responsive Elements (CRE) small molecule antagonists, cell-based qHTS assay: qHTS cell viability counter screen (AID 2060913); further: nearly all actives have a fitted effect of over 40% in size
# Settings: CRE-bla HEK293T viability, CellTiter-Glo luminescence, 5 h; series mostly up to 92.4 µM
# Excerpt: U.S. Tox21 Program National Center for Advancing Translational Sciences [NCATS] Division of Preclinical Innovation [DPI] U.S. Environmental Protection Agency [EPA] National Institutes of Environmental Health Sciences [NIEHS] National Toxicology Program [NTP] U.S. Food and Drug Administration [FDA] Tox21 Assay Overview: CREB (cyclic-AMP Responsive Element Binding Protein) is a cellular transcription factor. It binds to certain DNA sequences called cAMP Responsive Elements (CRE) and regulates the transcription of the genes. […] This cell line can be used to find agonists/antagonists of the cyclic AMP signaling pathway. The activation of the report gene under culture conditions can be detected by fluorescence intensity. This cell line has been used to screen the Tox21 10K compound library to identify agonists that induce oxidative stress. The cytotoxicity of the Tox21 compound library against the CRE-bla cell line was tested in parallel by measuring the cell viability using CellTiter-Glo assay (Promega, Madison, WI) in the same wells.
# Tox21 Assay Protocol Summary: CRE-bla Hek 293T cells were suspended in assay medium (DMEM containing 10% dialyzed FBS, 0.1 mM NEAA, 1 mM sodium pyruvate and 25 mM HEPES) and dispensed at 2,000 cells/4 uL /well into 1536-well black wall/clear bottom plates using a Multidrop Combi (ThermoFisher Scientific, Waltham, MA) dispenser. After the assay plates were incubated at 37 C/5% CO2 for 18 hrs, 23 nL of compounds dissolved in DMSO, positive controls or DMSO only was transferred to the assay plate by a pintool workstation (Kalypsys, San Diego, CA), followed by addition of 1 uL of 1.25uM NKH477 (0.25 uM as final concentration) in assay medium using a Flying Reagent Dispenser (Aurora Discovery, San Diego, CA). The plates were incubated at 37 C and 5% CO2 for 3 hrs. Then 1 uL of LiveBLAzer B/G FRET substrate (Invitrogen, Carlsbad, CA) was added to each well using Bioraptr Flying Reagent Dispenser (FRD, Aurora Discovery, San Diego, CA). The plates were incubated at room temperature for 2 h, then fluorescence intensities were measured using an Envision plate reader (PerkinElmer, Shelton, CT) at Excitation 405nm, Emission 460nm and 530nm. The % activity was determined from the ratio of 460nm/530nm. For cell viability readout that measures cytotoxicity, 4 uL /well of CellTiter-Glo reagent was added into the assay plates using Bioraptr FRD. After 30 min incubation at room temperature, the luminescence intensity in the assay plates was measured using a ViewLux (PerkinElmer, Shelton, CT) plate reader.
# Potency means the concentration at half of the fitted maximal effect.
Structure (SMILES),Potency,"viability change, negative = cytotoxic"
COC(=O)CC(C(C)=O)C(=O)OC (stereo not given),inactive,
CCc1c(C)[nH]c2c1C(=O)C(CN1CCOCC1)CC2 (stereo not given),inactive,
COc1cc(NC(C)CCCN)c2ncccc2c1 (stereo not given),inactive,
CC12CCC(C(=O)C1=O)C2(C)C (stereo not given),inactive,
O=C(Cl)c1ccc(Cl)cc1Cl,inactive,
COc1cc2ncnc(Nc3cccc(Cl)c3)c2cc1OC,,6.79% [at 18.9 µM]
CCC(=O)C(=O)CC,inactive,
CC1(C)O[C@@H]2C[C@H]3[C@@H]4CCC5=CC(=O)CC[C@]5(C)[C@@]4(F)[C@@H](O)C[C@]3(C)[C@]2(C(=O)CCl)O1,inactive,
C/C(=C(\CCOP(=O)(O)O)SC(=O)c1ccccc1)N(C=O)Cc1cnc(C)nc1N,,1.04% [at 8.39 µM]
Cc1cc(=O)oc2cc(O)cc(O)c12,inactive,
C[N+]1(CC2COC(c3ccccc3)(c3ccccc3)O2)CCCCC1 (stereo not given),,0.835% [at 18.9 µM]
Cc1c(C)n(CCN(C)C)c2ccc(C(=O)OCCN(C)C)cc12,inactive,
Nc1c(Br)cc([N+](=O)[O-])cc1Br,inactive,
CN(C)CCOCCN(C)C,inactive,
Cc1ccc(N=Nc2c(O)ccc3ccccc23)c(C)c1,inactive,
c1ccc(C(O[C@H]2CCCN(CCc3ccc4c(c3)OCO4)C2)c2ccccc2)cc1,inactive,
CSCC[C@H](NC(=O)[C@H](Cc1c[nH]c2ccccc12)NC(=O)CCNC(=O)OC(C)(C)C)C(=O)N[C@@H](CC(=O)O)C(=O)N[C@@H](Cc1ccccc1)C(N)=O,inactive,
CCCCCCCCCCCCCC[n+]1ccccc1,48.6 µM (active),
O=C1CCCc2c(O)cccc21,inactive,
Cc1cc(C)c(C=O)c(C)c1,inactive,

Structure (SMILES),Potency,"viability change, negative = cytotoxic"
O=C1NC(c2ccccc2)(c2ccccc2)C(=O)N1COP(=O)(O)O,inactive,
CC(=O)OCc1ccccc1,inactive,
CCCCCCCCO,inactive,
CCN(CC)CCNC(=O)COc1ccc(OC)cc1,inactive,
C=C1CC/C=C(\C)CC[C@@H]2[C@@H]1CC2(C)C,inactive,
CS(=O)(=O)OCCCCOS(C)(=O)=O,inactive,
CCC1(c2ccccc2)C(=O)NCNC1=O,inactive,
CC(C)COCC(CN(Cc1ccccc1)c1ccccc1)N1CCCC1 (stereo not given),29.8 µM (active),
C=C(C)C(=O)OCCCCCCCCCCCC,inactive,
COC(=O)c1cccnc1,inactive,
CCCCCCCCCCCCCCCC(=O)OCC,inactive,
CC[C@H](NC(C)C)[C@H](O)c1ccc(O)c2[nH]c(=O)ccc12,inactive,
O=C1c2ccccc2S(=O)(=O)N1CCCCN1CCN(c2ncccn2)CC1,inactive,
CC(=O)Oc1cccc(O)c1,inactive,
O=c1[nH]c(=O)c2ccccc2o1,inactive,
C[C@H](CCC(=O)O)[C@H]1CC[C@H]2[C@@H]3CC[C@@H]4C[C@H](O)CC[C@]4(C)[C@H]3CC[C@]12C,inactive,
CCN(CC)C(=O)N(CC)CC,inactive,
CCCCCCCOC(=O)CCC,inactive,
CCN(C)C(=O)Oc1cccc([C@H](C)N(C)C)c1,inactive,
CC(C)C[C@H]1C(=O)N2CCC[C@H]2[C@]2(O)O[C@](NC(=O)[C@@H]3C=C4c5cccc6[nH]c(Br)c(c56)C[C@H]4N(C)C3)(C(C)C)C(=O)N12,inactive,
